# a7 integrin act – qHTS for Activators of Integrin-Mediated Alleviation for Muscular Dystrophy. alpha7betagal myoblasts, beta-gal FDG fluorescence, 48 h. Potency, µM (titrated, usually from 38.3 µM), for inactives: top-dose activation, most hits filed as activators. hit rate 0.064% among 350,000;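 note: potency is the fitted concentration of half-maximal effect; 100% = response of the positive control SU9516; nearly all actives have a fitted effect of over 60% in size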
#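 Alpha7betagal+/- myoblasts (passage 13) were plated 16-24 hr, then exposed to compounds (1:260 dilution of DMSO stock) for 48 hours at 37C. After MPER lysis, β-galactosidase reporter activity was read as FDG fluorescence (ex 480/em 540) after 30 minutes.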
# ClpP mod – qHTS Assay for Activators of ClpP. ATP-dependent Clp protease proteolytic subunit (Bacillus subtilis (strain 168)), P80244. purified B. subtilis ClpP, FRET peptide cleavage, 20 min. Potency, µM (doses to about 57.5 µM), without a hit: top-dose activity change, negative = active. hit rate 1.9% among 340,000. AID 651965, 2013; active = well fitted falling curve with a large enough effect; inconclusive = small, poorly fitted or top-dose-only effect; inactive = no such curve, though single readings can be large or run the other way; note: potency is the fitted concentration of half-maximal effect; the source files actives as falling curves though it sought activators and does not explain the sign; nearly all actives have a fitted effect of over 65% in size
#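 FRET quenching reversal measured ClpP activation: 10 microg/mL B. subtilis ClpP at pH 8 with the FRET-FV decapeptide, read at 430 nm after 320 nm excitation. The 20-min minus 0-min signal was scaled between DMSO/no-enzyme wells and ADEP (5.8 microM final).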
# USP2a block – qHTS Assay for Inhibitors of Ubiquitin-specific Protease USP2a Using CHOP2 as the Reporter; Ubiquitin carboxyl-terminal hydrolase 2 (Homo sapiens), O75604; USP2 core, Ub-CHOP2 coupled fluorogenic reporter, 485/531; Potency, µM (titrated, usually from 38.3 µM), for the others: at the top dose activity change, negative = inhibition, most hits filed as inhibitors; hit rate 0.01% among 330,000;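 note: potency is the fitted concentration of half-maximal effect; plate controls were DMSO wells for no effect and full inhibition by NEM control for full effect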
#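 Cell-free coupled assay: 10nM USP2 core preincubated 30min RT with compound in Tris-HCl pH 8.0/CaCl2/CHAPS buffer, then 25nM Ub-CHOP2 and 25nM reporter substrate; fluorescence (Ex 485/Em 531) read after 60min RT, normalized to NEM inhibition, concentration-response curves fitted.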
# IL-2 act – qHTS of IL-2 Activators. activation, % (series mostly up to about 46 µM). IL-2 activation reporter assay, cell-based qHTS; stimulated with anti-CD3/CD4/CD28 beads; in transgenic mouse T cells. AID 652025, 2013. hit rate 0.065% among 360,000; in the data active = activation above about 50%; inconclusive = mostly about 30% to 49%; note: 0% is about no effect
#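 Readout: EGFP and DsRed signals by fluorescent plate cytometry. Unstimulated transgenic mouse T cells received compound 60 min before antibody-bead stimulation, then incubated 18 h at 37 degrees C.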
# PKM2 activator – qHTS Assay for Activators of Human Muscle isoform 2 Pyruvate Kinase. Potency, µM (top dose mostly 57.5 µM), inactives show at the highest dose activation, most hits filed as activators. Pyruvate kinase PKM (Homo sapiens), P14618. hit rate 0.34% among 260,000. purified PKM2, Kinase-Glo ATP luminescence, activation; response scale: 0% is enzyme alone, no compound; note: potency is the fitted concentration of half-maximal effect; % is set by controls: 0 for no effect and ±100 for the full control effect; nearly all actives have a fitted effect of over 55% in size
#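 Purified hPK-M2 (>95%) run at intermediate activity with 0.1 mM ADP and 0.5 mM PEP in 50 mM imidazole pH 7.2, KCl, MgCl2; 1 h room temperature. ATP formed read by Kinase-Glo luminescence; normalized to uninhibited and no-enzyme controls.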
# Pin1 inh – qHTS Assay to Find Inhibitors of Pin1. Peptidyl-prolyl cis-trans isomerase NIMA-interacting 1 (Homo sapiens), Q13526. Pin1 FP peptide displacement, HiFluor488, 10 min. Potency, µM (doses to about 115 µM), without a hit: at the highest dose activity, negative = inhibition, hits mostly inhibitors. hit rate 0.009% among 390,000; active = well fitted inhibition curve with a large enough effect in the polarisation, with a control signal flat, not every such curve was filed as active; inconclusive = small, poorly fitted or top-dose-only effect, or effect the other way, or a change in a side signal; inactive = no such curve, though single readings can be large or run the other way; the % refers to the polarisation; note: potency is the fitted concentration of half-maximal effect; % is set by controls: 0 for no effect and ±100 for the full control effect
# * hit, by the source's call; ? = inconclusive; · = not tested or not shown; ! = repeats disagree; [ ] = another dose, or the depositor's remark. An excerpt weighted towards active compounds, which were near 1.9% of everything screened. Unless noted, calls come from the whole dose curve; as a rule, active = well fitted curve in the direction sought with a large enough effect; inconclusive = small, poorly fitted or top-dose-only effect, or another doubt; inactive = no such curve, though single readings can be large; an effect the other way counts as inactive or inconclusive.
SMILES,a7 integrin act,ClpP mod,USP2a block,IL-2 act,PKM2 activator,Pin1 inh
CCCN1CNc2c(c(=O)[nH]c(=S)n2CCc2cccs2)C1,·,-2%,·,·,·,-1%
CCOC(=O)c1c(-c2ccccc2Cl)cn2ccccc12,21%,25µM*,0%,-2,8%,3%
COc1ccc(C2=CC(c3cccc(C)c3)n3nnnc3N2)cc1 (stereo unspecified),·,32µM*,·,·,·,?
COc1ccc(CCNC(=O)c2[nH]c(C)c(C(C)=O)c2C)cc1,-17%,35µM*,1%,0,25%,2%
CCOc1ccc(S(=O)(=O)NCCC(=O)NCC(c2cccs2)N2CCOCC2)cc1 (stereo unspecified),2.2µM*,15%,-2%,-1,-3%,3%
Cc1cccc(-c2nnn3c2nc(NCCc2ccc(S(N)(=O)=O)cc2)c2ccccc23)c1,15%,11µM*,1%,-2,-2%,-2%
COc1ccc(-c2c3c(=O)n(C)c(=O)n(C)c3cn2-c2cc(OC)ccc2OC)cc1,9%,28µM*,4%,-1,1%,2%
CCCCC(=O)N1C/C=C\C(c2ccc(OC)cc2)N(Cc2ccc(F)cc2)C(=O)C1Cc1ccccc1 (stereo unspecified),·,·,·,·,·,3%
COC(=O)CCCC1=CC2=C(c3ccccc3)C(=O)C(C)(OC(=O)C3CCCC3)C(=O)C2=CN1CCCOC(C)C (stereo unspecified),·,·,·,·,-5%[11.5 µM],·
O=C(CN1CCC(O)CC1)N1c2ccccc2C=Cc2ccccc21,4%,-1%,10µM*,-2,-5%,-3%
Cc1ccc(C)c(N(CC(=O)Nc2ccccc2C(=O)NCc2ccco2)S(=O)(=O)c2ccccc2)c1,8%,35µM*,-13%,-4,4%,7%
COc1ccc(C2Nc3ccccc3C(=O)N2Cc2ccco2)cc1COc1c(C)cccc1C (stereo unspecified),·,4%,·,·,·,32%
N#Cc1c(N)oc(-c2ccc3c(c2)OCO3)c1-c1ccc2c(c1)OCO2,-35%,14µM*,-1%,0,5%,?
O=C(Cc1c(O)c2ccccc2[nH]c1=O)NCc1ccccc1F,7%,28µM*,1%,5,1%,1%
Cc1ccc(NC(=O)COc2coc(CN3CCN(Cc4ccccc4)CC3)cc2=O)cc1,0%,28µM*,0%,-2,·,-13%
CCC(=O)N1CCc2cc(S(=O)(=O)CCC(=O)Nc3ccc(Cl)c(C(F)(F)F)c3)ccc21,·,5%,·,·,·,0%
CC(C)CCOc1ccc(CC(=O)NO)cc1,·,1%,·,·,·,·
Cc1ccc(N2CCN(Cc3nnc(-c4ccccc4F)o3)CC2)c(C)c1,·,-1%,·,·,·,?
COc1cc(OC)cc(C(=O)NCCc2csc(-c3ccc(C(F)(F)F)cc3)n2)c1,·,32µM*,·,·,·,?
CCCCN(CCCN)c1ccc(Br)cn1,·,-22%,·,·,·,1%
CCn1c(C(=O)NCc2ccccc2Br)cc2oc3ccccc3c21,·,22µM*,·,·,·,10%
COc1cccc(NC(=O)CSc2ccc3nnc(-c4ccccn4)n3n2)c1,5%,0%,2%,0,23%,-1%
NC(CS)C(=O)O (stereo unspecified),·,0%,·,·,·,·
COc1ccc(-c2c(C#N)c(N)nc3c2CCc2ccccc2-3)cc1OC,-4%,13µM*,0%,0,-10%,?
COc1ccc(-n2ccn(CC(=O)NCCc3ccccc3)c(=O)c2=O)cc1OC,·,-3%,·,·,·,-1%
SMILES,a7 integrin act,ClpP mod,USP2a block,IL-2 act,PKM2 activator,Pin1 inh
COc1ccc2[nH]c(CCc3nc4c(OC)c(OC)ccc4[nH]3)nc2c1OC,·,5%,·,·,·,·
CC1(C)CC(=O)c2cc(C(=O)NC3CCSC3=O)c(=O)n(-c3ccccc3)c2C1 (stereo unspecified),8%,25µM*,-1%,-1,0%,-5%
COc1c(C)cc(Br)cc1C(=O)Nc1cccc(NC(=O)c2ccco2)c1,21%,28µM*,3%,0,-4%,-1%
COc1ccc(/C=C/C(=O)OCC(=O)c2c(N)n(C)c(=O)n(C)c2=O)cc1,2%,6%,1%,1,-3%,-17%
COc1ccc(N=C2S/C(=C\c3ccc(OCC(=O)O)cc3)C(=O)N2CCc2c[nH]c3ccccc23)cc1,-28%,·,-13%,-3,2.8µM*,·
COc1ccc(/C=N/NC(=O)Cc2cccs2)cc1,16%,3%,0%,0,-1%,4%
COc1cccc(-c2nnc3n2N=C(c2c(OC)cccc2OC)CS3)c1OC,·,·,·,·,·,-5%
Cc1c(C)n(C)c2ccc(C(=O)NCCc3ccco3)cc12,3%,?,0%,1,·,3%
CN(C)c1ccc(-c2noc(-c3ccccc3O)n2)cc1,1%,10µM*,0%,-1,-3%,-3%
CC1(C)CC(=O)c2cc(C(=O)Nn3cnnc3)c(=O)n(-c3ccccc3)c2C1,3%,?,0%,-1,4%,-13%
CC(=O)Nc1cccc2ccc(O)cc12,-18%,·,·,1,·,3%
O=[N+]([O-])c1ccc(/C=C/c2cc(Cl)nc3ccccc23)cc1,·,0%,·,·,·,·
COC(=O)N1C(c2ccccc2)=Cc2ccccc2C1CC(C)=O (stereo unspecified),·,·,·,·,-9%[11.5 µM],·
CCOC(=O)c1ccccc1NC(=O)N(C(C)C)C1CCN(C(C)=O)CC1,·,28µM*,·,·,·,-13%
Cn1c(=N)n(CC(O)c2cccc3ccccc23)c2ccccc21 (stereo unspecified),-35%,8.9µM*,-2%,0,1%,-2%
CC(C)OCCCNc1ncnc2c1[nH]c1ccccc12,-52%,18µM*,5%,-4,1%,1%
CCNC(=O)c1ccccc1SCc1ccccc1,-32%,·,-1%,-2,-1%,-2%
Cc1oc(-c2ccccc2Cl)nc1CS(=O)(=O)CC(=O)NCc1ccc(F)cc1,·,-1%,·,·,·,?
Oc1ccc(Br)cc1CNc1cccc2cccnc12,-9%,·,-3%,0,8%,-6%
CCc1nnc(SC(CC)C(=O)Nc2ccc(OC)c(Cl)c2)c2cc3occc3n12 (stereo unspecified),·,-19%,·,·,·,22%
Cc1cc(NCCN(C)C)n2nc(-c3cccs3)cc2n1,28%,28µM*,3%,-1,6%,1%
Cc1ccc(NS(=O)(=O)c2ccc3c(c2)CCN(C(=O)C(F)(F)F)C3)cc1C,·,·,·,·,·,1%

# Bioassay records as filed in PubChem BioAssay.
